Like-named read-outs stand apart in the source and are kept apart here.
Experiments:
Design in all cases: species or system human, MV4-11 + K-562 + COLO205 + SK-N-BE2 + OVCAR-8
[1] = tested on: EIF5B; conditions: read-out: apparent Kd; compound concentrations: 100 nM and 1000 nM (sheet 'Samples'), CATDS: 0.290212668862731; n = 1
[2] = tested on: FECH; conditions: read-out: apparent Kd; compound concentrations: 100 nM and 1000 nM (sheet 'Samples'), CATDS: 0.34999062122036301; n = 1
[3] = tested on: PLK1; conditions: read-out: apparent Kd; compound concentrations: 100 nM and 1000 nM (sheet 'Samples'), CATDS: 0.37077800289250101; n = 1
[4] = tested on: EPHA1; conditions: read-out: apparent Kd, compound concentrations: 100 nM and 1000 nM (sheet 'Samples'), n = 1
[5] = tested on: EPHA2; conditions: read-out: apparent Kd; compound concentrations: 100 nM and 1000 nM (sheet 'Samples'), CATDS: 7.9638266315165504E-2; n = 1
[6] = tested on: EPHA4; conditions: read-out: apparent Kd; compound concentrations: 100 nM and 1000 nM (sheet 'Samples'), CATDS: 5.73813509995778E-2; n = 1
[7] = tested on: EPHA5; conditions: read-out: apparent Kd, compound concentrations: 100 nM and 1000 nM (sheet 'Samples'), n = 1
[8] = tested on: EPHB2; conditions: read-out: apparent Kd; compound concentrations: 100 nM and 1000 nM (sheet 'Samples'), CATDS: 6.01599429552135E-2; n = 1
[9] = tested on: EPHB4; conditions: read-out: apparent Kd; compound concentrations: 100 nM and 1000 nM (sheet 'Samples'), CATDS: 8.2169743824678607E-2; n = 1
[10] = tested on: GAK; conditions: read-out: apparent Kd, compound concentrations: 100 nM and 1000 nM (sheet 'Samples'), n = 1
[11] = tested on: HSP90B1; conditions: read-out: apparent Kd; compound concentrations: 100 nM and 1000 nM (sheet 'Samples'), CATDS: 5.9403199864953501E-2; n = 1
[12] = tested on: MAP4K4; conditions: read-out: apparent Kd; compound concentrations: 100 nM and 1000 nM (sheet 'Samples'), CATDS: 6.0397447549850998E-2; n = 1
[13] = tested on: RIPK2; conditions: read-out: apparent Kd, compound concentrations: 100 nM and 1000 nM (sheet 'Samples'), n = 1
[14] = tested on: RIPK3; conditions: read-out: apparent Kd, compound concentrations: 100 nM and 1000 nM (sheet 'Samples'), n = 1
[15] = tested on: TGFBR2; conditions: read-out: apparent Kd, compound concentrations: 100 nM and 1000 nM (sheet 'Samples'), n = 1
[16] = tested on: TNIK; conditions: read-out: apparent Kd; compound concentrations: 100 nM and 1000 nM (sheet 'Samples'), CATDS: 7.16657274929937E-2; n = 1
[17] = tested on: EPHB3; conditions: read-out: apparent Kd; compound concentrations: 100 nM and 1000 nM (sheet 'Samples'), CATDS: 9.8269686784854801E-2; n = 1
[18] = tested on: FYN; conditions: read-out: apparent Kd, compound concentrations: 100 nM and 1000 nM (sheet 'Samples'), n = 1
[19] = tested on: RET; conditions: read-out: apparent Kd; compound concentrations: 100 nM and 1000 nM (sheet 'Samples'), CATDS: 0.126385665807943; n = 1
[20] = tested on: PIK3CD; conditions: read-out: apparent Kd; compound concentrations: 100 nM and 1000 nM (sheet 'Samples'), CATDS: 0.85995893919281496; n = 1
[21] = tested on: EPHA7; conditions: read-out: apparent Kd; compound concentrations: 100 nM and 1000 nM (sheet 'Samples'), CATDS: 1; n = 1
[22] = tested on: EPHB6; conditions: read-out: apparent Kd, n = 1
[23] = tested on: FLT4; conditions: read-out: apparent Kd; compound concentrations: 100 nM and 1000 nM (sheet 'Samples'), CATDS: 0.213105830255753; n = 1
[24] = tested on: MAP2K5; conditions: read-out: apparent Kd, compound concentrations: 100 nM and 1000 nM (sheet 'Samples'), n = 1
[25] = tested on: PDGFRB; conditions: read-out: apparent Kd; compound concentrations: 100 nM and 1000 nM (sheet 'Samples'), CATDS: 0.165477129932846; n = 1
[26] = tested on: ERBB3; conditions: read-out: apparent Kd, n = 1
[27] = tested on: MAP4K5; conditions: read-out: apparent Kd; compound concentrations: 100 nM and 1000 nM (sheet 'Samples'), CATDS: 0.26674698552626502; n = 1
[28] = tested on: NLK; conditions: read-out: apparent Kd; compound concentrations: 100 nM and 1000 nM (sheet 'Samples'), CATDS: 0.30347996318959403; n = 1
[29] = tested on: NQO2; conditions: read-out: apparent Kd; compound concentrations:100 nM and 1000 nM (sheet 'Samples'); n = 1
[30] = tested on: HCK; conditions: read-out: apparent Kd; compound concentrations: 100 nM and 1000 nM (sheet 'Samples'), CATDS: 0.242489240886436; n = 1
[31] = tested on: LCK; conditions: read-out: apparent Kd; compound concentrations: 100 nM and 1000 nM (sheet 'Samples'), CATDS: 0.10096254508192699; n = 1
[32] = tested on: LYN; conditions: read-out: apparent Kd; compound concentrations: 100 nM and 1000 nM (sheet 'Samples'), CATDS: 8.32238060167768E-2; n = 1
[33] = tested on: SRC; conditions: read-out: apparent Kd; compound concentrations: 100 nM and 1000 nM (sheet 'Samples'), CATDS: 0.138583252116979; n = 1
[34] = tested on: YES1; conditions: read-out: apparent Kd; compound concentrations: 100 nM and 1000 nM (sheet 'Samples'), CATDS: 0.11029012837176901; n = 1
[35] = tested on: T1, T10; conditions: read-out: apparent Kd; compound concentrations:100 nM and 1000 nM (sheet 'Samples'); n = 1
T1 construct: gene NAT10

[36] = compound concentrations:100 nM and 1000 nM (sheet 'Samples')

COc1ccc(COc2cc(-n3cnc4ccccc43)sc2C(N)=O)cc1 [GSK1024304A]
potency estimated from few doses [1]: 1710 nM | potency estimated from few doses [2]: 1150 nM | potency estimated from few doses [3]: 1030 nM

Nc1ncc(-c2cccc(S(N)(=O)=O)c2)c2scc(-c3ccc(F)c(Cl)c3)c12 [GW856804X]
potency estimated from few doses ([4]; CATDS: 0.132169396234084): 306 nM | potency estimated from few doses [5]: 758 nM | potency estimated from few doses [6]: 1770 nM | potency estimated from few doses ([7]; CATDS: 6.5260226509332095E-2): 1210 nM | potency estimated from few doses [8]: 1530 nM | potency estimated from few doses [9]: 710 nM | potency estimated from few doses ([10]; CATDS: 7.0423696237644606E-2): 1000 nM | potency estimated from few doses [11]: 1590 nM | potency estimated from few doses [12]: 1510 nM | potency estimated from few doses ([13]; CATDS: 0.101348300005731): 475 nM | potency estimated from few doses ([14]; CATDS: 0.17935532425018): 196 nM | potency estimated from few doses ([15]; CATDS: 9.6643303505933295E-2): 518 nM | potency estimated from few doses [16]: 961 nM

CC(C)(C)c1ccc2nccc(Nc3cccc(O)c3)c2c1 [GW856795X]
potency estimated from few doses ([4]; CATDS: 0.14534883893422801): 443 nM | potency estimated from few doses [17]: 1450 nM | potency estimated from few doses ([18]; CATDS: 0.110039828887459): 960 nM | potency estimated from few doses [19]: 634 nM | potency estimated from few doses ([13]; CATDS: 0.476664898558677): 52 nM | potency estimated from few doses ([14]; CATDS: 0.215705247056383): 192 nM | potency estimated from few doses ([15]; CATDS: 0.121800483782391): 703 nM

Cn1cc(C2=C(c3c[nH]c4ccccc34)C(=O)NC2=O)c2ccccc21 [RO0317884-000]
potency estimated from few doses ([7]; CATDS: 0.352465913660859): 1650 nM | potency estimated from few doses [20]: 146 nM

COc1cccc(NC(=O)NCCNc2ccnc(Nc3ccc(F)cc3)n2)c1 [GSK1379879A]
potency estimated from few doses [21]: 2400 nM

COc1ccc(N2Cc3cnc(Nc4ccccc4)nc3N([C@@H]3CC[C@@H](O)C3)C2=O)cc1 [RO4383596-000]
potency estimated from few doses ([22]; compound concentrations: 100 nM and 1000 nM (sheet 'Samples'), CATDS: 0.20218817743622799): 1300 nM | potency estimated from few doses [23]: 1170 nM | potency estimated from few doses ([10]; CATDS: 0.27304535513380701): 756 nM | potency estimated from few doses ([24]; CATDS: 0.176800836122779): 1750 nM | potency estimated from few doses [25]: 2060 nM

Nc1ncc(-c2ccncc2)c2scc(-c3ccc4c(c3)CCN4C(=O)Cc3ccccc3)c12 [GSK2592465A]
potency estimated from few doses ([22]; compound concentrations: 100 nM and 1000 nM (sheet 'Samples'), CATDS: 0.25930053020636601): 885 nM | potency estimated from few doses ([26]; compound concentrations: 100 nM and 1000 nM (sheet 'Samples'), CATDS: 0.19609805104920999): 1700 nM | potency estimated from few doses [27]: 837 nM | potency estimated from few doses [28]: 660 nM

Cc1cc(-c2ccccn2)cc(C)c1/C=C/c1cncc(-c2nn[nH]n2)c1.Cl [GW459057A]
potency estimated from few doses [22, 36]: 162 nM | potency estimated from few doses [29]: 1420 nM

Cc1cc(-c2ccco2)cc(C)c1/C=C/c1cncc(-c2nn[nH]n2)c1.Cl [GW458344A]
potency estimated from few doses [22, 36]: 401 nM

Cl.Nc1c(C(=O)c2ccc(CCCN3CCOCC3)cc2)cnn1-c1ccc(F)cc1 [RO1153427-001]
potency estimated from few doses ([26]; compound concentrations: 100 nM and 1000 nM (sheet 'Samples'), CATDS: 1): 1820 nM

O=C(NCCCN1CCOCC1)c1cccc(Nc2nccc(Nc3ccc(Oc4ccccc4)cc3)n2)c1 [GW663929X]
potency estimated from few doses ([26]; compound concentrations: 100 nM and 1000 nM (sheet 'Samples'), CATDS: 6.7979180467830594E-2): 1550 nM | potency estimated from few doses ([18]; CATDS: 0.114580255038188): 343 nM | potency estimated from few doses [30]: 96.7 nM | potency estimated from few doses [31]: 455 nM | potency estimated from few doses [32]: 756 nM | potency estimated from few doses ([24]; CATDS: 7.7428617985082396E-2): 947 nM | potency estimated from few doses ([13]; CATDS: 0.16454989385531299): 175 nM | potency estimated from few doses ([14]; CATDS: 6.5605703607897303E-2): 1820 nM | potency estimated from few doses [33]: 236 nM | potency estimated from few doses [34]: 373 nM

C[C@@H]1CC[C@@H](C(=O)Nc2ccccc2)CN1c1cc(-c2ccc3c(N)n[nH]c3c2)nc(N)n1 [GSK2286062A]
potency estimated from few doses [26, 36]: 1760 nM | potency estimated from few doses [35]: 1120 nM

— article PMC11062922 (Nature Chemical Biology, 2023)
